Data taken from PubChem BioAssay AID686979 (National Center for Advancing Translational Sciences (NCATS), 2013).
Hit rate of the full screen: of about 420,000 compounds, about 50,000 (12%) were called active. About 26% were inconclusive and are not listed. The sample holds actives, similar compounds and a random draw of the others, so the mix is not that of the screen. Unmarked numbers belong to inactive results. Calls follow the shape of the dose curve; as a rule, active = well fitted inhibition curve with a large enough effect; inconclusive = small, poorly fitted or top-dose-only effect; inactive = flat fitted curve, though single readings scatter.

Experiment: qHTS for Inhibitors of human tyrosyl-DNA phosphodiesterase 1 (TDP1): qHTS in cells in presence of CPT; also: nearly all actives have a fitted effect of over 55% in size
Conditions: chicken DT40 Tdp1-/-;hTDP1 cells + 20 nM CPT, ATP luminescence, 48 h; series mostly up to 46.2 µM; activity change, negative = growth inhibition: at the top concentration
In short: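 Chicken DT40 Tdp1-/- cells stably complemented with human TDP1 were seeded at 400 cells/well in medium containing 20 nM camptothecin, exposed to pin-transferred compounds, and grown at 37 °C for at least 48 hr. Viability was read as ATP luminescence.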
% is scaled to controls: 0 for no effect and ±100 for the full control effect; potency is read from the fitted curve at half-maximal effect.

SMILES | activity change, negative = growth inhibition | Potency
CCN(CC)C(=O)CS(=O)CC(=O)Nc1cc(OCCOC)c(Cl)cc1Cl (stereo not given) | -0.33% | –
Cn1ccc(=Nc2ccc(NC(=O)c3ccc(N=c4ccn(C)c5ccc([N+](=O)[O-])cc45)cc3)cc2)cc1 | – | 3.66 µM (active)
CC1O[C@@H](OC2C(O)C(C)O[C@H](OC(=O)[C@]34CCC(C)(C)C[C@H]3C3=CCC5[C@@]6(C)CC(O)C(O[C@@H]7OC(CO)C(O)[C@@H](O)[C@@H]7O)[C@@](C)(C(=O)O)C6CC[C@@]5(C)[C@]3(CO)CC4)C2O[C@H]2OC(C)[C@@H](O[C@@H]3OCC(O[C@@H]4OC(CO)C(O)[C@H](O)C4O)[C@@H](O)[C@@H]3O)[C@H](O)C2O)C(O)C(O)C1O (stereo not given in full) | 11.8% | –
O=C(N/C(=C\c1ccc(O)cc1)C(=O)N1CCCCC1)c1ccccc1 | -0.525% | –
CC(Sc1nnc(COc2ccccc2)n1-c1ccccc1)C(=O)O (stereo not given) | -7.31% | –
Cn1c(=O)c2c(ncn2CC(COCc2ccccc2Cl)OCc2ccccc2Cl)n(C)c1=O (stereo not given) | – | 25.9 µM (active)
CC(C)C[C@H](NC(=O)N1CC(=O)Nc2ccccc21)C(=O)N[C@H](Cc1ccccc1)C(=O)O | 14.6% | –
O=[N+]([O-])c1ccc(N2CCNCC2)cc1NCc1cccnc1 | -7.77% | –
CCOC(=O)c1cc2c(=O)n3ccccc3nc2n(CC2CCCO2)c1=NC(=O)c1ccccc1F (stereo not given) | -14.2% | –
Cc1ccc(NC(=S)NC2CCCC2)cc1 | -12.1% | –
CCOCCC(=O)Nc1ccc2c(c1)c(=O)n(C)n2-c1ccc2ccccc2c1 | – | 1.46 µM (active)
CN1OC[C@@H]2CN(S(=O)(=O)c3cccc(C(F)(F)F)c3)[C@H](c3ccc(-c4cc5ccccc5o4)cc3)C[C@@H]21 | -28.6% | –
CC1=C(C/C=C(\C)CCCC(C)CCCC(C)CCCC(C)C)C(=O)c2ccccc2C1=O (stereo not given) | -6.7% | –
O=C1CC(C(=O)O)NC(=S)N1 (stereo not given) | 31.6% | –
O=C(O)CSc1nnc(-c2ccc3c(c2)OCO3)n1-c1ccccc1 | 0.195% | –
O=C1CC2(CCCC2)C(=O)N1CN1CCN(S(=O)(=O)c2ccc(F)cc2F)CC1 | 2.4% | –
CN[C@@H]1[C@H](O[C@H]2[C@H](O[C@H]3[C@H](O)[C@@H](O)[C@H](N=C(N)N)[C@@H](O)[C@@H]3N=C(N)N)O[C@@H](C)[C@]2(O)CO)O[C@@H](CO)[C@H](O)[C@H]1O | 5.85% | –
COc1ccccc1OCCn1c(SCC(N)=O)nc2ccccc21 | -2.22% | –
COc1cc(OC)cc(C(=O)NCCCn2ccnc2)c1 | 28.8% | –
O=C(c1ccc(Cn2cc([N+](=O)[O-])cn2)o1)N1CCCC1 | 15.4% | –

SMILES | activity change, negative = growth inhibition | Potency
C=C1CCN([C@@H](Cc2ccccc2)C(=O)N2CCOCC2)S(=O)(=O)c2ccccc21 | 2.59% | –
Cc1cc(OCCCCOc2ccc(C#N)cc2)ccc1[N+](=O)[O-] | – | 13 µM (active)
COc1ccc(OCC(=O)NNC(=O)c2cccc(C)c2)cc1 | -11.5% | –
CCn1cc(C(=O)N2CC(C)CC(C)C2)c(=O)c2cc(S(=O)(=O)N3CCCC3)ccc21 (stereo not given) | -9.06% | –
COc1cc2c(cc1OC)C(c1ccncc1)CC(=O)N2 (stereo not given) | 3.17% | –
CC(C)(C)CN1C(=O)C(=O)NC[C@H]1Cc1cccc2ccccc12 | -9.63% | –
O=C(CCNS(=O)(=O)c1ccccc1)NCCSc1ccc(Br)cc1 | -23% | –
CC1CCC(N2CC(=O)N(CCC3=CCCCC3)C(c3ccc(F)cc3)C2=O)CC1 (stereo not given) | – | 13 µM (active)
CC(=O)Nn1cc2c(=O)n(C)c(=O)n(C)c2c1 | 9.83% | –
O=C(CCc1nnc2ccc(NCc3ccccc3Cl)nn12)NCC1CCN(C2CCCC2)C1 (stereo not given) | 9.38% | –
COc1cccc(C2Nc3cccc4cccc(c34)N2)c1 | -4.51% | –
COc1ccc([N+](=O)[O-])cc1NC(=O)COC(=O)/C=C/c1ccco1 | -12% | –
Cc1ccccc1NC(=O)C1CCN(C(=O)NC2CCCCC2)CC1 | 17.2% | –
COCCCNS(=O)(=O)c1cccc(S(=O)(=O)c2cccc(S(=O)(=O)NCCCOC)c2)c1 | -26.2% | –
COc1ccc(-c2nnc(SC(C)C#N)o2)cc1 (stereo not given) | -9.97% | –
CN(C)S(=O)(=O)c1ccc(N2CCCC2)c(C(=O)NCc2ccccc2)c1 | -14.6% | –
CCN(C[C@H]1N[C@@](CC)(C(=O)OC)[C@H]2C(=O)N(C)C(=O)[C@@H]12)C(=O)Nc1ccc(F)cc1 | 1.04% | –
CNN/C(N=Cc1ccc([N+](=O)[O-])s1)=N\S(=O)(=O)c1cc(C)c(Cl)cc1SCc1ccccc1 | – | 1.16 µM (active)
CCC1SC(CC)C(=O)N(CC(=O)NC2CCCCC2)C1=O (stereo not given) | 8.38% | –
CC1CCCCC12NC(=O)N(CC(=O)Nc1ccc(S(=O)(=O)Nc3ncccn3)cc1)C2=O (stereo not given) | 0.923% | –

SMILES | activity change, negative = growth inhibition | Potency
O=C(C1CCN(S(=O)(=O)c2cnc[nH]2)CC1)N1CCN(Cc2ccc3c(c2)OCO3)CC1 | – | 20.6 µM (active)
CC(C)(C)c1ccccc1NC(=O)CN1C(=O)NC2(CCCC2)C1=O | -1.6% | –
Cc1ccc(C)c(NC(=O)COC(=O)c2nn(C)c(=O)c3ccccc23)c1 | 0.793% | –
O=c1[nH]c2cc(Br)ccc2n2cccc12 | -22.2% | –
Cc1cccc(C(=O)N2CCC(c3nc4ccccc4s3)CC2)c1 | -8.8% | –
CCCOC1CCCN(Cc2cn(C)nc2-c2ccccc2F)C1 (stereo not given) | 17% | –
O=c1c2ccccc2ncn1CCCCOc1ccccc1F | -27.2% | –
O=C(Cn1c(=O)n(-c2ccc(F)cc2)c(=O)c2sc3ccccc3c21)NC1CCCC1 | -6.01% | –
COc1ccc(C(C(=O)NCC2CCCO2)N(C(=O)Cn2nnc3ccccc32)c2ccc(NC(C)=O)cc2)cc1OC (stereo not given) | -3.72% | –
COc1ccc(C(C)C)cc1S(=O)(=O)Nc1ncn[nH]1 | 6.77% | –
CCc1cc2c(N3CCN(c4nnc(CC)s4)CC3)ncnc2s1 | – | 10.3 µM (active)
COc1ccccc1C(=O)NCC(=O)OCC(=O)NNC(=O)c1ccc(Br)cc1 | 3.59% | –
CCN(CC(=O)NCc1cccs1)C(=O)c1cccc(S(=O)(=O)Nc2ccccc2OC)c1 | -1.36% | –
O=C(Nc1ccc(C2CC2(Cl)Cl)cc1)c1cccc([N+](=O)[O-])c1 (stereo not given) | – | 23.1 µM (active)
CCSc1nnc2c(n1)OC(c1ccc(OCC(=O)O)cc1)Nc1ccccc1-2 (stereo not given) | -10% | –
CCOC(=O)c1c(-c2ccc(C)cc2)csc1/N=C(\C)C1=C(O)c2ccccc2C1=O | – | 23.1 µM (active)
COc1cc(N=Cc2c(O)[nH]c3ccccc23)cc(OC)c1OC | – | 20.6 µM (active)
COc1cc(Cl)c(C)cc1NC(=O)CSc1nnc(CN2CCCC2)o1 | -20.8% | –
C=C1C(=O)OC2C1CCC(C)=CCCC1(C)OC21 (stereo not given) | – | 1.64 µM (active)
Cc1ccc(S(=O)(=O)NCCC(=O)NNC(=O)C2COc3ccccc3O2)cc1 (stereo not given) | -4.14% | –
